# From PubChem BioAssay AID488896 (Broad Institute, 2010)
# In all, about 320,000 compounds went through this assay and about 3,100 (0.97%) were called active. The entries come from a sample that favours actives as a whole. Values without a mark were called inactive.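 The calls were made as follows: active = mean replicate inhibition of at least 70% and a set share of replicates each scoring 70 or more; inconclusive = meets just one of the two criteria; inactive = fails both criteria.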
# Target: Scavenger receptor class B member 1 (Mus musculus) (UniProt Q61009)
# Sequence (Q61009 whole entry, looked up): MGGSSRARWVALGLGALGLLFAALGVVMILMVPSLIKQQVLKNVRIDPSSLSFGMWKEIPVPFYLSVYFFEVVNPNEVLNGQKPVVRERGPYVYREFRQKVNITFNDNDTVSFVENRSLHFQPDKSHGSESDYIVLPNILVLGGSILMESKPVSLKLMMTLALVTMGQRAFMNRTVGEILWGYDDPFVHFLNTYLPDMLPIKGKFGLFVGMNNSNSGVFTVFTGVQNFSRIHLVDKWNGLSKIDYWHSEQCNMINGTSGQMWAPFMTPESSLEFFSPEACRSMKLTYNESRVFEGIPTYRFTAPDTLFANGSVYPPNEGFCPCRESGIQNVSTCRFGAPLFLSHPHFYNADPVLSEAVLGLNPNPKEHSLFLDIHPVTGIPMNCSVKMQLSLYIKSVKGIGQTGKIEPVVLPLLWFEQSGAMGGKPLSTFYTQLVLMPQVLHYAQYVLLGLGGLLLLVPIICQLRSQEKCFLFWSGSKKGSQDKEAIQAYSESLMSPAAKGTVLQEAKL
# Experiment: inhibitors of SR-BI mediated HDL lipid uptake, primary screen, ldlA[mSR-BI] cells, fluorescence, single point (AID 488896);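 also: 0% = median of neutral control wells and 100% = median of positive control wells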
# Settings: ldlA[mSR-BI] CHO cells, DiI-HDL uptake fluorescence, 3 h; at 12.5 µM; stronger effect = higher value
row,SMILES,inhibition
1,CC1=CC(=Cc2sc3ccccc3[n+]2C)C=C(C)O1,-1%
2,CC(=O)Cc1ccc(OC(C)C)cc1,-1.27%
3,CN(C)CC1Oc2ccccc2OC1(O)c1ccccc1 (stereo not given),1.39%
4,O=C(c1ccccc1)C(O)(CN1CCCCC1)c1ccccc1 (stereo not given),-5.67%
5,CCOP(=O)(OCC)C(NC(=O)c1ccc(OC)cc1)C(Cl)(Cl)Cl (stereo not given),6.36%
6,CC(=O)c1ccc(OC(NC(=O)Cc2ccccc2)C(Cl)(Cl)Cl)cc1 (stereo not given),92.8% (active)
7,CC12CCC(O)CC1CCC1C2CCC2(C)C(C(=O)CC(O)C(F)(F)F)CCC12 (stereo not given),13.2%
8,COC1C(O)C(C)OC(OC2CCC3(C=O)C(CCC4C3CCC3(C)C(C5=CC(=O)OC5)CCC43O)C2)C1O (stereo not given),0.038%
9,CC(=O)OC1C2(CC3N4C(=O)C5(CO)SSC4(CC31O)C(=O)N5C)OC(C)C(C)(C)C2=O (stereo not given),106% (active)
10,CCC(C)(O)C(=O)OC1C(=O)OC2CC3C(C)=CC(=O)C(O)C3(C)C3C4(O)OCC23C1C(C)C4O (stereo not given),-10.3%
